Assay results reported in PubChem BioAssay (Tox21).
Inconclusive results are not listed. Active and inactive are the calls of the source. Unless noted, calls follow the shape of the full dose curve.

Assays:
[1] = Nuclear factor erythroid 2-related factor 2/antioxidant responsive element (Nrf2/ARE) small molecule agonists: qHTS cell viability counter screen in human keratinocytes (AID 1919968; active = well fitted curve in the direction sought with a large enough effect in the repeat runs; an effect the other way counts as inactive or inconclusive; also: nearly all actives have a fitted effect of over 55% in size)
In short: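 HaCaT ARE reporter line, 1,500 cells/well; 5 h settle, 37 C/5% CO2; cpd in DMSO pinned; 23 h exposure; CellTiter-Fluor, 1 h; fluorescence.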

[2] = Nuclear factor erythroid 2-related factor 2/antioxidant responsive element (Nrf2/ARE) small molecule agonists: luciferase reporter gene qHTS assay in human keratinocytes (AID 1919969); also: nearly all actives have a fitted effect of over 35% in size; also: potency is read from the fitted curve at half-maximal effect
[3] = molecular target: Gonadotropin-releasing hormone receptor (Homo sapiens) (UniProt P30968); experiment: Human gonadotropin-releasing hormone receptor (GnRHR) small molecule agonists, calcium flux assay in GnRHR-HEK293 cells (AID 1920063); also: nearly all actives have a fitted effect of over 35% in size
Chain of Gonadotropin-releasing hormone receptor (Homo sapiens) (P30968 whole entry, looked up): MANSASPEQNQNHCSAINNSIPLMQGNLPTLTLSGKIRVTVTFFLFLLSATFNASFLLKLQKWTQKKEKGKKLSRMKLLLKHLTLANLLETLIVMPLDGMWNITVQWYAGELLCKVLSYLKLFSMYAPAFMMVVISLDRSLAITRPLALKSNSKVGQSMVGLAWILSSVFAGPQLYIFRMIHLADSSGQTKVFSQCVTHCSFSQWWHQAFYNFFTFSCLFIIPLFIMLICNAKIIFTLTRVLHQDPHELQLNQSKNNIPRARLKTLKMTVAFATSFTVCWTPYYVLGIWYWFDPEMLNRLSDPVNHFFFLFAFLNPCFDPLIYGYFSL
In short: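 GnRHR-HEK293, 1500 cells/well, 18 h 37 C/5% CO2; Ca dye 1 h 37 C; cpd pinned (DMSO), agonist mode; kinetic FL 480/540, 3 min, 1 s reads; 15 conc, n=3.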

[4] = molecular target: KiSS-1 receptor (Homo sapiens) (UniProt Q969F8); experiment: Human kisspeptin (KISS1R) small molecule agonists, calcium flux assay in KISS1R-HEK293 cells (AID 1920064; active = well fitted curve in the direction sought with a large enough effect in the repeat runs; an effect the other way counts as inactive or inconclusive)
Chain of KiSS-1 receptor (Homo sapiens) (Q969F8 whole entry, looked up): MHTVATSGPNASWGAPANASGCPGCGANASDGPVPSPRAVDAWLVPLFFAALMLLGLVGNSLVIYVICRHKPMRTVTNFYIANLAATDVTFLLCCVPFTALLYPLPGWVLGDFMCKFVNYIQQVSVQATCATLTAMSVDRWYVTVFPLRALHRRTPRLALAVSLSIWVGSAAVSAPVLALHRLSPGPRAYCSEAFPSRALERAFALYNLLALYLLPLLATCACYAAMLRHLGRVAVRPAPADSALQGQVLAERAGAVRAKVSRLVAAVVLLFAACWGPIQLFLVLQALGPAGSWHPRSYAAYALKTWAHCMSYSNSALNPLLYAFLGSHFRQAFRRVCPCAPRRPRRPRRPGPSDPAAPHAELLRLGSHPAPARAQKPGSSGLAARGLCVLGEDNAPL
In short: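 Stable human KISS1R HEK293 line; 18 h plating, 37 C/5% CO2; calcium dye 1 h 37 C; compound pin transfer; kinetic fluorescence Ex/Em 480/540, 3 min.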

[5] = G protein-coupled receptor (GPCR) small molecule agonists, calcium flux assay: HEK293 wild type cell line counter screen (AID 1920065)
In short: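 Kinetic fluorescence at Ex/Em 480/540, recorded every second over 3 min, served as the read-out after compound addition. Each compound was tested at 15 concentrations in triplicate on cells pre-loaded with calcium dye for 1 h.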

[6] = p53 small molecule agonists, cell-based qHTS assay with human liver microsomes (AID 1963577);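 also: p53 response element beta-lactamase reporter cells with liver microsomes plus NADPH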
In short: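 p53RE-bla cells; 5 h settle, 37 C/5% CO2; cpd + HLM 0.5 mg/mL + NADPH 0.5 mg/mL (final); 16 h 37 C; LiveBLAzer 2 h RT dark; fluorescence readout.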

[7] = p53 small molecule agonists, cell-based qHTS assay with rat liver microsomes (AID 1963578)
In short: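 Rat liver microsome activation: microsomes 0.5 mg/mL, NADPH 0.5 mg/mL final; p53RE-bla cells, 16 h 37 C; LiveBLAzer readout, 2 h RT dark.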

[8] = p53 small molecule agonists, cell-based qHTS assay with human liver microsomes: qHTS cell viability counter screen (AID 1963579); also: nearly all actives have a fitted effect of over 45% in size
In short: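 Luminescent CellTiter-Glo read-out, 30 min at room temperature, gauged cytotoxicity in p53RE-bla cells exposed 16 h at 37 C to DMSO-dissolved compounds with metabolic activation by human liver microsomes and NADPH, each 0.5 mg/mL final.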

[9] = p53 small molecule agonists, cell-based qHTS assay with rat liver microsomes: qHTS cell viability counter screen (AID 1963580); also: nearly all actives have a fitted effect of over 45% in size
In short: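 p53RE-bla HCT-116 cells (4,000/well) rested 5 h at 37 C, then given Tox21 compounds in DMSO with rat liver microsomes (0.5 mg/mL final) plus NADPH (0.5 mg/mL final) for 16 h at 37 C. Viability read by CellTiter-Glo luminescence after 30 min at room temperature.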

[10] = p53 small molecule agonists, cell-based qHTS assay: qHTS cell viability counter screen (AID 1963581); also: nearly all actives have a fitted effect of over 45% in size
In short: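 HCT-116 p53RE-bla cells, 4,000/well, plated 5 h before compound pin transfer; 16 h at 37 C; bla substrate 2 h RT; then CellTiter-Glo, 30 min RT, luminescence.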

[11] = p53 small molecule agonists, cell-based qHTS assay (AID 1963582; active = well fitted activation curve with a large enough effect in the signal ratio in the repeat runs, not every such curve was filed as active; the % refers to the signal ratio)
In short: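 Reporter line: p53RE-bla. Pre-incubation 5 h, 37 C, 5% CO2; compound (DMSO, pin tool) 16 h, 37 C; B/G FRET substrate 2 h RT; fluorescence intensity read.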

[12] = molecular target: 5-hydroxytryptamine receptor 2A (Homo sapiens) (UniProt P28223); experiment: 5-hydroxytryptamine receptor 2A (HTR2A) small molecule antagonists, cell-based qHTS assay (AID 1963586); also: nearly all actives have a fitted effect of over 45% in size
Chain of 5-hydroxytryptamine receptor 2A (Homo sapiens) (P28223 whole entry, looked up): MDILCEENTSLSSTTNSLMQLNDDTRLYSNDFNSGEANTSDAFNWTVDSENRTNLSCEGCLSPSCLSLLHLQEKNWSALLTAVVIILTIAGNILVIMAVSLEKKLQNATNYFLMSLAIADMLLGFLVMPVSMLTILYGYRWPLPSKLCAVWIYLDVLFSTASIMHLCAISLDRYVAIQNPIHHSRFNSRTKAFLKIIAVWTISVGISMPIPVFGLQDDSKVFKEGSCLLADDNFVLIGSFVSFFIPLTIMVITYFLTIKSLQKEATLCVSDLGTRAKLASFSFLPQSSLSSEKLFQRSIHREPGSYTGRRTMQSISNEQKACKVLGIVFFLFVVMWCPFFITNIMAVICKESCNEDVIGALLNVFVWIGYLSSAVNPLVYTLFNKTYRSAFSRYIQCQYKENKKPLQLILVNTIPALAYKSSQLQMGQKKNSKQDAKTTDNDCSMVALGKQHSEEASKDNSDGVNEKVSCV
In short: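 Antagonist-mode intracellular calcium assay: DOI (4 nM) added after 5 min compound pre-incubation at room temperature to dye-loaded HTR2A-CHO cells. Fluorescence followed for 3 min, sampled every second.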

[13] = molecular target: 5-hydroxytryptamine receptor 2A (Homo sapiens) (UniProt P28223); experiment: 5-hydroxytryptamine receptor 2A (HTR2A) small molecule agonists, cell-based qHTS assay (AID 1963587); also: nearly all actives have a fitted effect of over 30% in size; also: potency is read from the fitted curve at half-maximal effect
In short: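 HTR2A-CHO cells, plated 18 h at 37 C/5% CO2, dye-loaded 1 h at 37 C; compounds in DMSO added by pin tool (agonist mode). Intracellular calcium flux read as kinetic fluorescence on FDSS over 2 min at 1 s intervals.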

[14] = molecular target: Muscarinic acetylcholine receptor M1 (Homo sapiens) (UniProt P11229); experiment: Cholinergic receptor muscarinic 1 (CHRM1) small molecule agonists, cell-based qHTS assay (AID 1963589); also: nearly all actives have a fitted effect of over 35% in size
Chain of Muscarinic acetylcholine receptor M1 (Homo sapiens) (P11229 whole entry, looked up): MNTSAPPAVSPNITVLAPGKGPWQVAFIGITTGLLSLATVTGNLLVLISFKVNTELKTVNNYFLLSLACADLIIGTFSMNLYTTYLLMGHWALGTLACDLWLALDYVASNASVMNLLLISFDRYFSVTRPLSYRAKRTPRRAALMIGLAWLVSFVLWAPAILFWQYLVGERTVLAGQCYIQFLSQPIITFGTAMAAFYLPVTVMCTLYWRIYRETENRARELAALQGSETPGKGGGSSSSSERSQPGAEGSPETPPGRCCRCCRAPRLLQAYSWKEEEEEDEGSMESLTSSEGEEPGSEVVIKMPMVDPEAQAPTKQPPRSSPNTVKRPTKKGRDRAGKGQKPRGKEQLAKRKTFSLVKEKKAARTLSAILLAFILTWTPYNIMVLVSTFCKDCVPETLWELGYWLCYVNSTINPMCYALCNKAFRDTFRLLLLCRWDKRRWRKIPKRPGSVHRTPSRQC
In short: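 Human M1 in stable CHO line; 18 h plating, 1 h dye load 37 C; cpd added (agonist mode); Ca2+ fluorescence kinetic read, 1 s intervals; 15 conc, 3 runs.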

[15] = cAMP Responsive Elements (CRE) small molecule agonists, cell-based qHTS assay (AID 1963590)
In short: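 HEK 293T CRE-bla, 2,000 cells/well, 18 h preincubation 37 C/5% CO2; cpds (DMSO) pinned, 3 h; LiveBLAzer B/G FRET substrate, 2 h RT.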

[16] = cAMP Responsive Elements (CRE) small molecule antagonists, cell-based qHTS assay (AID 1963591; active = well fitted inhibition curve with a large enough effect in the signal ratio in the repeat runs, not every such curve was filed as active; the % refers to the signal ratio)
In short: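 Beta-lactamase reporter read by FRET substrate (LiveBLAzer B/G) after 2 h at room temperature. CRE-bla HEK293T cells had received compound plus 0.25 uM (final) NKH477 for 3 h at 37 °C.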

[17] = molecular target: Beta-2 adrenergic receptor (Homo sapiens) (UniProt P07550); experiment: Adrenergic beta2 receptor (ADRB2) small molecule antagonists, cell-based qHTS assay (AID 1963592); also: series mostly up to about 92 µM; nearly all actives have a fitted effect of over 50% in size
Chain of Beta-2 adrenergic receptor (Homo sapiens) (P07550 whole entry, looked up): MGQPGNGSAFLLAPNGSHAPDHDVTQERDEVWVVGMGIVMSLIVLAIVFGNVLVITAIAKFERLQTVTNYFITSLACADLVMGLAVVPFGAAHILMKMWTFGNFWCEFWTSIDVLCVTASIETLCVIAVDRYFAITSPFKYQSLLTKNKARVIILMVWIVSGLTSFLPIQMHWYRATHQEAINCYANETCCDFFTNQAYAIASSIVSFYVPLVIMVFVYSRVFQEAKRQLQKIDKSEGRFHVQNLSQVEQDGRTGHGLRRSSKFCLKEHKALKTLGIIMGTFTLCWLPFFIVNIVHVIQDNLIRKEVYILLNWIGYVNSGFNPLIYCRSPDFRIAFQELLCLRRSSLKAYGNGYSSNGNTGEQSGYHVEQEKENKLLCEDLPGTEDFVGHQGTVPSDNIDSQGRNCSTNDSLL
In short: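 Cells (CHO, stable ADRB2 overexpression) incubated 18-20hr at 37C; compounds added from DMSO; agonist mix (1nM isoproterenol, 100uM IBMX, 25uM Ro-20-1724) added; 0.5hr RT; d2-cAMP and anti-cAMP-cryptate added; 1hr RT; 665/615 nm read.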

[18] = molecular target: D(2) dopamine receptor (Homo sapiens) (UniProt P14416); experiment: Dopamine D2 receptor (DRD2) small molecule agonists, cell-based qHTS assay (AID 1963594); also: nearly all actives have a fitted effect of over 35% in size
Chain of D(2) dopamine receptor (Homo sapiens) (P14416 whole entry, looked up): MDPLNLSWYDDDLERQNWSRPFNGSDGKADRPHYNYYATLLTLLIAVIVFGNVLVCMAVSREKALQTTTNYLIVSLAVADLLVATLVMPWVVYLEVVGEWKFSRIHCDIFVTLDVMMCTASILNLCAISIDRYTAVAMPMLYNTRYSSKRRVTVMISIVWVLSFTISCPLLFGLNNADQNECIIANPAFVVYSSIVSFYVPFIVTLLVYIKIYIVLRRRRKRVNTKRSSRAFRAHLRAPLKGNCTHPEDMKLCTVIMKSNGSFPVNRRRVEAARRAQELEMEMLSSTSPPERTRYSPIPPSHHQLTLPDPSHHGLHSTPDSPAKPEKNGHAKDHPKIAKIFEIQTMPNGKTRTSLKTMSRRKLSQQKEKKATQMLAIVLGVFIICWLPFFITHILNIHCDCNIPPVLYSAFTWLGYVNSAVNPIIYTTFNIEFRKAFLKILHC
In short: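 HEK293 cells stably expressing DRD2 were cultured 24 h at 37 C, then given Ro20-1724 (0.1 mM final) and compounds for 10 min at room temperature. NKH477 (200nM) was then added for 30 min. cAMP was read by HTRF.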

[19] = molecular target: D(2) dopamine receptor (Homo sapiens) (UniProt P14416); experiment: Dopamine D2 receptor (DRD2) small molecule antagonists, cell-based qHTS assay (AID 1963595; active = well fitted inhibition curve with a large enough effect in the signal ratio in the repeat runs, with a control signal flat; the % refers to the signal ratio)
In short: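 HEK293 cells stably expressing DRD2 were preincubated with 0.1 mM Ro20-1724, then with compound for 10 min at room temperature. Cells were stimulated with 200 nM NKH477 plus 12 nM quinpirole for 30 min, and cAMP was read by HTRF.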

[20] = molecular target: Muscarinic acetylcholine receptor M1 (Homo sapiens) (UniProt P11229); experiment: Cholinergic receptor muscarinic 1 (CHRM1) small molecule antagonists, cell-based qHTS assay (AID 1963588); also: nearly all actives have a fitted effect of over 40% in size
In short: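 CHRM1-CHO calcium-flux assay, antagonist mode. Cells were seeded 18 h, dye-loaded 1 h at 37 C and given compound for 5 min at RT, then acetylcholine was added at 50nM. FDSS fluorescence was read 3 min; 15 concentrations, three runs.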

Measured: Potency

CCC(CC)C(C)CCOC(C)=O (stereo not drawn)
not listed: [20]
inactive: all other assays above

N#CC1(O)CCCCC1
active: [2] 61.6 µM
not listed: [20]
inactive: all other assays above

CCOC(=O)c1ccc(O)c(O)c1
not listed: [20]
inactive: all other assays above

CCCCCCOC(=O)c1ccccc1O
not listed: [14]
inactive: all other assays above

Cc1ccc(S(N)(=O)=O)cc1
not listed: [14]
inactive: all other assays above

CC(=O)OCCOCCOCCOC(C)=O
not listed: [20]
inactive: all other assays above

C=CCCCCCCCCO
not listed: [15] | [20]
inactive: all other assays above

C=CC(C)(O)CC/C=C(\C)CCC=C(C)C (stereo not drawn)
not listed: [14] | [15]
inactive: all other assays above

C/C(=C(\CCO)SS/C(CCO)=C(\C)N(C=O)Cc1cnc(C)nc1N)N(C=O)Cc1cnc(C)nc1N
not listed: [20]
inactive: all other assays above

CC(=O)N1CCN(c2ccc(O)cc2)CC1
not listed: [20]
inactive: all other assays above

O=C1C(O)=C(O)C(=O)C(O)=C1O
active: [13] 0.0477 µM
not listed: [20]
inactive: all other assays above

O=C1CCN(c2ccccc2)N1
not listed: [14]
inactive: all other assays above

O=C(O)CCCCCC(=O)O
not listed: [20]
inactive: all other assays above

O=C(O)c1ccc(OCCCOc2ccc(C(=O)O)cc2)cc1
not listed: [20]
inactive: all other assays above

CC1=CC(C)C(C=O)CC1 (stereo not drawn)
not listed: [20]
inactive: all other assays above
